Screening data: PubChem, National Center for Advancing Translational Sciences (NCATS)
Only some compounds are listed: those with a hit (about 3.7% of all), similar ones and a draw of the others.
IL2 activator = qHTS of IL-2 Activators | IL-2 activation reporter assay, cell-based qHTS; stimulated with anti-CD3/CD4/CD28 beads; in transgenic mouse T cells | activation, % (series mostly up to about 46 µM) | hit rate 0.065% among 360,000 | AID 652025, 2013; in the data active = activation above about 50%; inconclusive = mostly about 30% to 49%; note: 0% is about no effect
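Quantitative HTS in unstimulated transgenic mouse T cells, with memory T cells as non-tolerant control and PMA/ionomycin as tolerance-bypass control. Compound pretreatment lasted 60 minutes before 18 h bead stimulation; EGFP/DsRed fluorescence read.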
miR-21 act = qHTS Assay for Modulators of miRNAs and/orActivators of miR-21; 340,000 tested, under 10 active; HeLa miR-21 FLuc reporter, luciferase, 48 h; AID 2288, 2010; Potency, µM (highest dose often 38.3 µM), inactives show at the highest dose activity change, positive = activation, usual class: activators;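 note: % of control where 0% means no effect; miR-21 action dims this reporter so a rising signal means less miR-21 action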
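HeLa cells stably expressing CMV-driven firefly luciferase with a downstream miR-21 binding sequence, endogenously expressing miR-21, were treated with titrations (up to about 40uM final) for 48 hours at 37 degree Celsius. Luciferase luminescence was read after lysis.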
ClpP mod = qHTS Assay for Activators of ClpP; purified B. subtilis ClpP, FRET peptide cleavage, 20 min; Potency, µM (top dose mostly 57.5 µM), without a hit: at the top dose activity change, negative = active; ATP-dependent Clp protease proteolytic subunit (Bacillus subtilis (strain 168)), P80244; hit rate 1.9% among 340,000; active = well fitted falling curve with a large enough effect; inconclusive = small, poorly fitted or top-dose-only effect; inactive = no such curve, though single readings can be large or run the other way; note: potency is the fitted concentration of half-maximal effect; the source files actives as falling curves though it sought activators and does not explain the sign; nearly all actives have a fitted effect of over 65% in size
Target sequence (P80244 whole entry, looked up): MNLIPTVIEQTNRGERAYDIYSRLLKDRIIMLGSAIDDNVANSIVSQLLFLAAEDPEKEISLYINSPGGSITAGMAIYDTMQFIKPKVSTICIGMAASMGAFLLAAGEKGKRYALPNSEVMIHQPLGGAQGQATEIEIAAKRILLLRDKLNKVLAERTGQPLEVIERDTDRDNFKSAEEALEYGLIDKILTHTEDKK
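Buffer: 100 mM Tris/HCl pH8, 100 mM KCl, 0.05% low protease BSA, 2.5% glycerol, 0.01% Tween-20. ClpP 10 microg/mL final; 20 min RT; delta FRET normalized to ADEP and DMSO controls.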
Nrf2 activator = qHTS of Nrf2 Activators; AREc32 ARE-luciferase reporter (MCF7-derived line), luminescence, 24 h; Potency, µM (series often up to 46.1 µM), for the others: at the top dose activation, usual class: activators; hit rate 0.31% among 410,000; AID 624171, 2012; note: potency is the fitted concentration of half-maximal effect; % of control where 0% means no effect; nearly all actives have a fitted effect of over 65% in size
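Steps: seed AREc32_Fluc cells (1000/well, 5% FBS OPTI-MEM); incubate overnight at 37 deg C; add 23 nL compound; incubate 24 hr; add Steady-Glo; hold 30 min RT; read luminescence.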
Nrf2 block = Nrf2 qHTS screen for inhibitors. Potency, µM (top dose mostly 46 µM), for inactives: top-dose activity change, negative = inhibition, most hits filed as inhibitors. hit rate 2.1% among 360,000. A549 ARE-Fluc reporter, luciferase luminescence, 18-24 h; note: potency is the fitted concentration of half-maximal effect; % is set by controls: 0 for no effect and ±100 for the full control effect; nearly all actives have a fitted effect of over 60% in size
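Nrf2 function is reported as luminescence of an ARE-controlled luciferase in A549 cells. Compounds were tested at several concentrations, and a CellTiter-Fluor read on the same wells flagged cytotoxicity.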
A549 tox = Nrf2 qHTS screen for inhibitors: counterscreen for cytotoxicity; A549 ARE-Fluc cells, CellTiter-Fluor viability, 18-24 h; Potency, µM (top dose mostly 46 µM), for inactives: top-dose activity change, negative = cytotoxicity, hits mostly inhibitors; hit rate 0.16% among 390,000; note: potency is the fitted concentration of half-maximal effect; % is set by controls: 0 for no effect and ±100 for the full control effect
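A549 ARE_Fluc cells in 5% FBS OPTI-MEM were exposed to compounds in concentration-response for 18-24 h at 37 deg C. Viability was read by CellTiter-Fluor fluorescence (Ex 405/Em 525) after 30 min, before the luciferase read.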
Starred values were filed as active, the others as inactive; ? = inconclusive; / = no result shown; ! = not active in a repeat; [ ] = dose if it differs, or a comment. Unless noted, calls come from the whole dose curve; as a rule, active = well fitted curve in the direction sought with a large enough effect; inconclusive = small, poorly fitted or top-dose-only effect, or another doubt; inactive = no such curve, though single readings can be large; an effect the other way counts as inactive or inconclusive.

SMILES	IL2 activator	miR-21 act	ClpP mod	Nrf2 activator	Nrf2 block	A549 tox
COC(=O)Cn1c(SCCOc2ccccc2Cl)nc2ccccc21	/	12%	-2%	3%	23µM*	-10%
O=C(CN1C(=O)c2ccccc2C1=O)N1CCCCC1	0	-4%	1%	-1%	11%	7%
CC(C)Cc1cc(C(=O)N2N=C(C(F)F)CC2(O)C(F)F)c2ccccc2n1 (centres undefined)	3	-3%	0%	-1%	?	-21%
O=C(CC1(O)C(=O)Nc2cc(Cl)cc(Cl)c21)c1ccccc1O (centres undefined)	1	0%	-2%	16µM*	-27%	-13%
Cn1c(/C=C/c2ccc(Cl)cc2)nc2ccccc2c1=O	0	-45%	-4%	13%	?	1%
CC(C)n1nc(C(=O)Oc2ccc(Cl)cc2)c2ccccc2c1=O	-2	-1%	18µM*	2%	4%	1%
COc1ccc(NC(=O)c2c(NCc3cccc(F)c3)sc3c2CCC3)c(OC)c1	/	-9%	0%	27%	/	2%
CCOC(=O)c1ccc2c(c1)n(CC)c(/C=C/N(C)c1ccccc1)[n+]2CC	-1	?	-5%	-1%	3.3µM*	?
Cc1nnc(SCC(=O)Nc2cccc(S(N)(=O)=O)c2)n1-c1ccccc1	0	0%	/	-1%	2%	0%
CNC(=S)N/N=C1\CC(c2ccccc2)Oc2ccccc21 (centres undefined)	-5	9%	0%	6%	-28%	0%
CCc1ccc(OCCn2c(C3CC(=O)N(Cc4ccc(F)cc4)C3)nc3ccccc32)cc1 (centres undefined)	/	24%	3%	-3%	15µM*	-17%
O=C(CCN1CCN(c2ccccc2)CC1)N/N=C/c1ccc([N+](=O)[O-])o1	-1	22%	/	11%	21µM*	?
CCCOc1ccccc1C1C(C(=O)OC)=CN(C(C)C)C=C1C(=O)OC	3	0%	16µM*	0%	/	?
CCCn1c(=O)c2sccc2n2c(CCCC(=O)NCCc3ccc(Cl)cc3)nnc12	/	1%	?	0%	-2%	-2%
CCOc1ccccc1CNC(=O)C1CCCN(c2nnc(C)c3c(C)n(-c4ccccc4)nc23)C1 (centres undefined)	-2	2%	4%	3%	23µM*!	?
O=C(Nc1ccc(N2CCN(C(=O)c3ccc(Cl)cc3)CC2)cc1)c1ccc([N+](=O)[O-])o1	0	-5%	-1%	6.3µM*	21µM*	?
Nc1c(C(=O)N/N=C/c2ccc(F)cc2)oc2nc(-c3ccccc3)cc(-c3ccco3)c12	230*	8%	/	11%	?	-8%
CC(C)c1nnc(NC(=O)c2c(O)c3cccc4c3n(c2=O)CCC4)s1	1	-4%	0%	2%	16µM*	?
COc1cc2nc(C3CCC3)nc(N3CCN(c4ccccn4)CC3)c2cc1OC	4	-19%	-9%	1%	26µM*	?
COc1ccc(CCNC(=O)c2ccc(CS(=O)(=O)c3ccc(Cl)cc3)o2)cc1OC	-3	25%	-2%	0%	?	-19%
Cc1ccc(C)c(SC2=NS(=O)(=O)c3ccccc32)c1	/	/	/	/	-1%	-8%
O=C(CNc1cccc2ccccc12)N/N=C/c1ccc([N+](=O)[O-])o1	-3	?	0%	10%	16µM*	?
CCS(=O)(=O)CCSc1nc(C)cc(C)c1C#N	2	-7%	-1%	0%	0%	-1%
O=C(NCCC1=CCCCC1)c1ccc(Cl)c(S(=O)(=O)N2CCOCC2)c1	-3	1%	-3%	3%	?	6%
O=S(=O)(c1ccccc1)N1CCC(c2ccncc2)CC1	/	11%	-9%	-1%	/	1%
Cc1nc2c(C(=O)NCCc3ccccc3)c[nH]n2c(=O)c1Cl	-1	-1%	?	-1%	/	2%
CC(/C=N/NC(=O)CSc1nc2ccccc2n1C)=C\c1ccco1	2	3%	3%	13µM*	12%	9%
